Source: PubChem BioAssay (Tox21)
Inconclusive results are not listed. Calls of active or inactive are those of the source. Unless noted, calls come from the whole dose curve.

Assays:
[1] = Nuclear factor erythroid 2-related factor 2/antioxidant responsive element (Nrf2/ARE) small molecule agonists: qHTS cell viability counter screen in human keratinocytes (AID 1919968; active = well fitted curve in the direction sought with a large enough effect in the repeat runs; an effect the other way counts as inactive or inconclusive; note: nearly all actives have a fitted effect of over 55% in size)
Method in brief: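 Cells of the KeratinoSens line were plated at 1,500 per well and left for 5 h before compound transfer from DMSO stocks. After a 23 h incubation (37 C, 5% CO2), CellTiter-Fluor was added. Signal was taken as fluorescence intensity 1 h later.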

[2] = target: Gonadotropin-releasing hormone receptor (Homo sapiens) (UniProt P30968); assay: Human gonadotropin-releasing hormone receptor (GnRHR) small molecule agonists, calcium flux assay in GnRHR-HEK293 cells (AID 1920063); note: nearly all actives have a fitted effect of over 35% in size
Method in brief: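 Compounds dissolved in DMSO are pin-transferred onto dye-loaded GnRHR-HEK293 cells, which were seeded 18 h before at 37 C/5% CO2. Calcium signal is read as fluorescence intensity at 1 s intervals for 3 min.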

[3] = target: KiSS-1 receptor (Homo sapiens) (UniProt Q969F8); assay: Human kisspeptin (KISS1R) small molecule agonists, calcium flux assay in KISS1R-HEK293 cells (AID 1920064; active = well fitted curve in the direction sought with a large enough effect in the repeat runs; an effect the other way counts as inactive or inconclusive)
Method in brief: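 Cell line: HEK293, stable human KISS1R. Dye loading 1 h at 37 C after 18 h culture. Read: kinetic fluorescence, 480/540 nm, 3 min at 1 s intervals.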

[4] = G protein-coupled receptor (GPCR) small molecule agonists, calcium flux assay: HEK293 wild type cell line counter screen (AID 1920065)
Method in brief: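 Tox21 10K compounds, 15 concentrations each in triplicate, pin-transferred in DMSO onto dye-loaded cells; kinetic read at 480/540 nm for 3 min, 1 s intervals.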

[5] = p53 small molecule agonists, cell-based qHTS assay with human liver microsomes (AID 1963577)
Method in brief: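 p53RE-bla reporter cells were pre-incubated 5 h at 37 C, then treated with compounds plus human liver microsomes (0.5 mg/mL final) and NADPH (0.5 mg/mL final) for 16 h at 37 C. Beta-lactamase activity was read by LiveBLAzer fluorescence after 2 h at room temperature.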

[6] = p53 small molecule agonists, cell-based qHTS assay with rat liver microsomes (AID 1963578)
Method in brief: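 p53RE-bla cells were exposed to compounds together with rat liver microsomes (0.5 mg/mL final) and NADPH (0.5 mg/mL final) for 16 h at 37 C, then read by LiveBLAzer beta-lactamase fluorescence after 2 h at room temperature.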

[7] = p53 small molecule agonists, cell-based qHTS assay with human liver microsomes: qHTS cell viability counter screen (AID 1963579); note: nearly all actives have a fitted effect of over 45% in size
Method in brief: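 p53RE-bla cells (4,000/well) were pre-incubated 5 h at 37 C, then given compounds in DMSO plus human liver microsomes (0.5 mg/mL final) and NADPH (0.5 mg/mL final) for 16 h at 37 C. Viability was read by CellTiter-Glo luminescence.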

[8] = p53 small molecule agonists, cell-based qHTS assay with rat liver microsomes: qHTS cell viability counter screen (AID 1963580); note: nearly all actives have a fitted effect of over 45% in size
Method in brief: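 Luminescent ATP readout (CellTiter-Glo, 30 min at room temperature) reports viability of p53RE-bla HCT-116 cells after 16 h at 37 C with test compounds under metabolic activation by rat liver microsomes and NADPH at 0.5 mg/mL final each.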

[9] = p53 small molecule agonists, cell-based qHTS assay: qHTS cell viability counter screen (AID 1963581); note: nearly all actives have a fitted effect of over 45% in size
Method in brief: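 ATP content measured by luminescence in HCT-116 p53RE-bla cells treated 16 h at 37 C, same wells as the reporter screen.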

[10] = p53 small molecule agonists, cell-based qHTS assay (AID 1963582; active = well fitted activation curve with a large enough effect in the signal ratio in the repeat runs, not every such curve was filed as active; the % refers to the signal ratio)
Method in brief: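 16 h compound exposure (37 C) of p53 response element–bla cells, preceded by 5 h recovery at 37 C/5% CO2; read-out via LiveBLAzer B/G FRET substrate, 2 h RT, fluorescence intensity.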

[11] = target: 5-hydroxytryptamine receptor 2A (Homo sapiens) (UniProt P28223); assay: 5-hydroxytryptamine receptor 2A (HTR2A) small molecule antagonists, cell-based qHTS assay (AID 1963586); note: nearly all actives have a fitted effect of over 45% in size
Method in brief: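 CHO cells stably expressing human HTR2A were plated for 18 h at 37 C, then loaded with calcium dye for 1 h. Compounds were preincubated 5 min at room temperature before DOI (4 nM solution) was added. Kinetic fluorescence was read for 3 min.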

[12] = target: Muscarinic acetylcholine receptor M1 (Homo sapiens) (UniProt P11229); assay: Cholinergic receptor muscarinic 1 (CHRM1) small molecule antagonists, cell-based qHTS assay (AID 1963588); note: nearly all actives have a fitted effect of over 40% in size
Method in brief: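 Compounds were tested at 15 concentrations in three independent runs. Dye-loaded CHRM1-CHO cells were exposed 5 min at room temperature before stimulation by acetylcholine added at 50nM. Intracellular calcium was read kinetically on FDSS for 3 min.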

[13] = target: Muscarinic acetylcholine receptor M1 (Homo sapiens) (UniProt P11229); assay: Cholinergic receptor muscarinic 1 (CHRM1) small molecule agonists, cell-based qHTS assay (AID 1963589); note: nearly all actives have a fitted effect of over 35% in size
Method in brief: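 Homogeneous fluorescence calcium flux, agonist mode. Human M1-expressing CHO cells; compound dosed at 15 concentrations, three independent runs; signal sampled every 1 sec.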

[14] = target: Beta-2 adrenergic receptor (Homo sapiens) (UniProt P07550); assay: Adrenergic beta2 receptor (ADRB2) small molecule antagonists, cell-based qHTS assay (AID 1963592); note: series mostly up to about 92 µM; nearly all actives have a fitted effect of over 50% in size
Method in brief: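 Assay format: CHO-ADRB2 cells, 18-20hr seeding at 37C/5% CO2, then compound plus 1nM isoproterenol agonist mix for 0.5hr RT. Homogeneous time-resolved fluorescence cAMP detection after 1hr, expressed as 665/615 nm ratio.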

[15] = target: D(2) dopamine receptor (Homo sapiens) (UniProt P14416); assay: Dopamine D2 receptor (DRD2) small molecule agonists, cell-based qHTS assay (AID 1963594); note: nearly all actives have a fitted effect of over 35% in size
Method in brief: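 HEK293 cells stably expressing DRD2 were cultured 24 h at 37 C, then given Ro20-1724 (0.1 mM final) and compounds for 10 min at room temperature. NKH477 (200nM) was then added for 30 min. cAMP was read by HTRF.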

[16] = target: D(2) dopamine receptor (Homo sapiens) (UniProt P14416); assay: Dopamine D2 receptor (DRD2) small molecule antagonists, cell-based qHTS assay (AID 1963595; active = well fitted inhibition curve with a large enough effect in the signal ratio in the repeat runs, with a control signal flat; the % refers to the signal ratio)
Method in brief: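 DRD2-HEK293; 0.1 mM Ro20-1724; cpd 10 min RT; NKH477 200 nM + quinpirole 12 nM, 30 min RT; HTRF cAMP (cAMP-d2/anti-cAMP cryptate), 665/620 nm ratio after 1 h.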

[17] = target: 5-hydroxytryptamine receptor 2A (Homo sapiens) (UniProt P28223); assay: 5-hydroxytryptamine receptor 2A (HTR2A) small molecule agonists, cell-based qHTS assay (AID 1963587); note: nearly all actives have a fitted effect of over 30% in size
Method in brief: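 HTR2A-CHO cells, plated 18 h at 37 C/5% CO2, dye-loaded 1 h at 37 C; compounds in DMSO added by pin tool (agonist mode). Intracellular calcium flux read as kinetic fluorescence on FDSS over 2 min at 1 s intervals.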

[18] = cAMP Responsive Elements (CRE) small molecule agonists, cell-based qHTS assay (AID 1963590)
Method in brief: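 HEK 293T cells stably bearing CRE-bla were plated at 2,000 cells per well and rested 18 h. Compounds, positive controls or DMSO were added for 3 h at 37 C. LiveBLAzer B/G substrate was then loaded for 2 h at room temperature.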

[19] = cAMP Responsive Elements (CRE) small molecule antagonists, cell-based qHTS assay (AID 1963591; active = well fitted inhibition curve with a large enough effect in the signal ratio in the repeat runs, not every such curve was filed as active; the % refers to the signal ratio)
Method in brief: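 First, CRE-bla HEK293T cells settled 18 h at 37 C. Next, compound and 0.25 uM final NKH477 were applied for 3 h. Last, LiveBLAzer B/G substrate was loaded for 2 h at room temperature.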

Measured: Potency

Chain of Beta-2 adrenergic receptor (Homo sapiens) (P07550 whole entry, looked up): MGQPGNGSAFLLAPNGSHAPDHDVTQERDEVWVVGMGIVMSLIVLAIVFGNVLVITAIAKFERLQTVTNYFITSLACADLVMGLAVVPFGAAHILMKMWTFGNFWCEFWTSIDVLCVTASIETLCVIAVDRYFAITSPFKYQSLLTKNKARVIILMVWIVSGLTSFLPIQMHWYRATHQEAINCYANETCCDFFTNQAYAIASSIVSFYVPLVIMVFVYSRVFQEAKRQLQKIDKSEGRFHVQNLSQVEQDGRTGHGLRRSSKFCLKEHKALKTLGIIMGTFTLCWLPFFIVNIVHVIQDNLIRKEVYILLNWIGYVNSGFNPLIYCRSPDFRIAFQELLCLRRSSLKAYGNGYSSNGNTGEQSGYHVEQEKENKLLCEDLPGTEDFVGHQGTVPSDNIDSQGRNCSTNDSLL
Chain of 5-hydroxytryptamine receptor 2A (Homo sapiens) (P28223 whole entry, looked up): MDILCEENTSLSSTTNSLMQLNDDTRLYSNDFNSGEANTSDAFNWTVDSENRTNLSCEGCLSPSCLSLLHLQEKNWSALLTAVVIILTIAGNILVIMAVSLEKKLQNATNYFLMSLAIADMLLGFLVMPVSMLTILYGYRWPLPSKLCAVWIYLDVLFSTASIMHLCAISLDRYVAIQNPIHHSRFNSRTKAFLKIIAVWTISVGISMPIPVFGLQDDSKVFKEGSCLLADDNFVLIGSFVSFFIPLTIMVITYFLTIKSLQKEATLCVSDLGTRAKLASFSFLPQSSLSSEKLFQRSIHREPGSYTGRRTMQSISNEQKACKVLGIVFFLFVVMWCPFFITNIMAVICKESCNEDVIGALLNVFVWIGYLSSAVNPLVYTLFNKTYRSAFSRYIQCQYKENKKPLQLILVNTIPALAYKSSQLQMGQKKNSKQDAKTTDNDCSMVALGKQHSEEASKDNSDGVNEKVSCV
Chain of Gonadotropin-releasing hormone receptor (Homo sapiens) (P30968 whole entry, looked up): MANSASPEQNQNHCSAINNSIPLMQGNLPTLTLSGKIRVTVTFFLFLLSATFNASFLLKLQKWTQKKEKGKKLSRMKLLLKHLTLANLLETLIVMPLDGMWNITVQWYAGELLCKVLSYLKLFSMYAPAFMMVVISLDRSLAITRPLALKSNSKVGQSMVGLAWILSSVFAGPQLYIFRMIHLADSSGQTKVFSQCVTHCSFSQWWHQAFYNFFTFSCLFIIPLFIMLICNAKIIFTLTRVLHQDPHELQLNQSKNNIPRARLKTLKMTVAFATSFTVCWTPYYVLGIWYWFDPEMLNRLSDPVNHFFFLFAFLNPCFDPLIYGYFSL
Chain of KiSS-1 receptor (Homo sapiens) (Q969F8 whole entry, looked up): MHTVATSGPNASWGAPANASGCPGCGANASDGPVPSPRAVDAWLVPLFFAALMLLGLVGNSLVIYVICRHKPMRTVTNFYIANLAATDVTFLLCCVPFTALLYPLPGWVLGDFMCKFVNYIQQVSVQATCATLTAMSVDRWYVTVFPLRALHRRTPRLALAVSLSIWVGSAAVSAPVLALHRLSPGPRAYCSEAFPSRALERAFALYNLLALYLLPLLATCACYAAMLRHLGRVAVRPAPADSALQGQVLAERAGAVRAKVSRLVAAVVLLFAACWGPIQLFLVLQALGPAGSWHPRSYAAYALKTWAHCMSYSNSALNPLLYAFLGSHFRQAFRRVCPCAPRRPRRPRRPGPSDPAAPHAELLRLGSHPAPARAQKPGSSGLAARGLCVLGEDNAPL
Chain of D(2) dopamine receptor (Homo sapiens) (P14416 whole entry, looked up): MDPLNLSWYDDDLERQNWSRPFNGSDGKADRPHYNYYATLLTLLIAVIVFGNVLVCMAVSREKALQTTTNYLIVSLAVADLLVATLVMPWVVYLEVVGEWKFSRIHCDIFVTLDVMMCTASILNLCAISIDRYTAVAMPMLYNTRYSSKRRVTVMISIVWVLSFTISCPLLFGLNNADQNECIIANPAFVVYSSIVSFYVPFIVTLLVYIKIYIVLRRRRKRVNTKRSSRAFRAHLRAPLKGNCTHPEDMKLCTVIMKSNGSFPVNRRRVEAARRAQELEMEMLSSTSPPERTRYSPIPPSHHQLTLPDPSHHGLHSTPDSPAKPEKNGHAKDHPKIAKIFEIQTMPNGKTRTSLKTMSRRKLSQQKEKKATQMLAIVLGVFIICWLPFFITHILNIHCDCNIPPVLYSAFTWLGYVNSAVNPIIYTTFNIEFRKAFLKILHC
Chain of Muscarinic acetylcholine receptor M1 (Homo sapiens) (P11229 whole entry, looked up): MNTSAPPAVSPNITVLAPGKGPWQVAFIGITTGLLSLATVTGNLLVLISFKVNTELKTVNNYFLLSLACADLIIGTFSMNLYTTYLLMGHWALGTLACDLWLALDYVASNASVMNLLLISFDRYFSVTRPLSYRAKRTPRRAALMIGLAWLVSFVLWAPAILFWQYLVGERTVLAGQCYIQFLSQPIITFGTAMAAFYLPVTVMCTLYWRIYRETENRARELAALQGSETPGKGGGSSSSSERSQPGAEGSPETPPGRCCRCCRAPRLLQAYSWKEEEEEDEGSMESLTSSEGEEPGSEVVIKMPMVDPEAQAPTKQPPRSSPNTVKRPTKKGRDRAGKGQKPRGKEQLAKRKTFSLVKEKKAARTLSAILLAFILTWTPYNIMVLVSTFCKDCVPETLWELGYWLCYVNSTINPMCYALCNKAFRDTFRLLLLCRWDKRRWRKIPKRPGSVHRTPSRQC

CC1(C(=O)Nc2ccc(O)c(Cl)c2Cl)CCCCC1
inactive: [1] | [2] | [3] | [4] | [5] | [6] | [7] | [8] | [9] | [10] | [11] | [12] | [13] | [14] | [15] | [16]

C=CC(=O)OC
inactive: [1] | [2] | [3] | [4] | [5] | [6] | [7] | [8] | [10] | [11] | [17] | [12] | [13] | [18] | [14] | [16]

O=C1CCCCC1Cl (stereo not drawn)
inactive: [1] | [2] | [3] | [4] | [5] | [6] | [7] | [8] | [9] | [11] | [17] | [12] | [13] | [18] | [19] | [14] | [15] | [16]

O=C(NC(=O)c1c(F)cccc1F)Nc1cc(Cl)c(OC(F)(F)C(F)F)c(Cl)c1
inactive: [1] | [2] | [3] | [4] | [5] | [6] | [7] | [9] | [10] | [11] | [17] | [12] | [13] | [18] | [19] | [14] | [15]

CCCCCCBr
inactive: [1] | [2] | [3] | [4] | [5] | [6] | [7] | [8] | [9] | [10] | [11] | [17] | [13] | [18] | [19] | [15] | [16]

O=C(Nc1ccccc1)Nc1cnns1
inactive: [1] | [2] | [3] | [4] | [5] | [6] | [7] | [9] | [10] | [11] | [17] | [12] | [13] | [19] | [14] | [15] | [16]

CCCCNP(N)(N)=S
inactive: [1] | [2] | [3] | [4] | [5] | [6] | [8] | [9] | [10] | [11] | [17] | [12] | [13] | [18] | [19] | [14] | [16]
